According to PubChem BioAssay:
Active and inactive are the calls of the source.

Legend:
[1] = binders of probe aFSTL3 on microarray, primary screen, stem cell growth factor project, biochemical, small-molecule microarray, fluorescence 635/667 (AID 1064); conditions: higher = more signal;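 further: measures binding of the biotinylated anti-FSTL3 antibody to printed compounds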
[2] = binders from COS7 lysate, DM2A8 probe, primary screen, torsin A project, cell lysate, small-molecule microarray, fluorescence 635/667 (AID 1065); conditions: higher = more signal, COS7 lysate expressing mutant human TOR1A
[3] = binders of probe aFGF2 on microarray, primary screen, stem cell growth factor project, biochemical, small-molecule microarray, fluorescence 635/667 (AID 1067); conditions: higher = more signal;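 further: measures binding of biotinylated aFGF2 protein to printed compounds on slides; z-score merges feature fluorescence and signal-to-noise across triplicate slides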
[4] = binders of probe aFGF10 on microarray, primary screen, stem cell growth factor project, biochemical, small-molecule microarray, fluorescence 635/667 (AID 1071); conditions: higher = more signal;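 further: score merges 667 nm spot intensity and signal to noise from triplicate slides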
[5] = target: Neurogenic locus notch homolog protein 2 (Homo sapiens) (UniProt Q04721); assay: Notch2 binders on small-molecule microarrays, primary screen, biochemical, small-molecule microarray, 635 nm fluorescence, stem cell growth factors (AID 1073); conditions: Notch2 binding, higher = more signal
[6] = target: Pro-neuregulin-1, membrane-bound isoform (Homo sapiens) (UniProt Q02297); assay: NRG1 binders on small-molecule microarrays, primary screen, psychiatric disease protein project, biochemical, small-molecule microarray, fluorescence 635/667 (AID 1075); conditions: NRG1 binding, 635 nm fluorescence, higher = more signal;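 further: score combines 667 nm spot fluorescence with signal to noise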
[7] = system: Neuregulin-1 EGF-like domain; assay: binders of neuregulin-1 EGF-like domain, primary screen, biochemical, small-molecule microarray, 635 nm fluorescence (AID 1081); conditions: small-molecule microarray binding, higher = more signal;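 further: binding of the protein to compounds printed on small-molecule microarray slides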
[8] = FRG1 promoter luciferase signal modulators, primary screen, FRG1 inhibition for FSHD, cell-based, C2C12 myotubes, firefly/Renilla luciferase, luminescence (AID 1084); conditions: higher = more signal, called active from +8 up or from −8 down
[9] = binders of probe aFST on microarray, primary screen, stem cell growth factor project, biochemical, small-molecule microarray, fluorescence 635/667 (AID 1086); conditions: higher = more signal;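 further: score merges 667 nm fluorescence with signal-to-noise of each printed compound spot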
[10] = binders of probe aHhip on microarray, primary screen, stem cell growth factor project, biochemical, small-molecule microarray, fluorescence 635/667 (AID 1087); conditions: higher = more signal;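 further: score merges spot fluorescence at 667nm with spot signal to noise ratio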
[11] = system: PRMT1 (protein arginine N-methyltransferase 1); assay: PRMT1 binders on small-molecule microarrays, primary screen, biochemical, small-molecule microarray, 635 nm fluorescence (AID 1088); conditions: small-molecule microarray binding, higher = more signal;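 further: binding of Prmt1 protein to compounds spotted on small-molecule microarray slides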
[12] = yeast growth modulation, basal conditions, primary screen, YJM789 clinical isolate, OD600, 24 h (AID 1089);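 further: growth of clinical yeast isolate S. cerevisiae YJM 789 seeded 1000 cells per well; test concentration not given here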; conditions: S. cerevisiae YJM789 growth, higher = more signal, called active from +8 up or from −8 down
[13] = fission yeast growth modulation, primary screen, strain 972, OD600, 24 h, no modulator (AID 1090);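 further: basal condition with compound alone and no growth modifier present; test concentration not given here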; conditions: S. pombe 972 growth, higher = more signal, called active from +8 up or from −8 down
[14] = S. cerevisiae growth modulation with rapamycin, primary screen, strain BY4716, OD600, 96 h (AID 1091); conditions: higher = more signal, called active from +8 up or from −8 down; further: test concentration not given here
[15] = target: Torsin-1A-interacting protein 2 (Homo sapiens) (UniProt Q8NFQ8); assay: LULL1 binders on small-molecule microarray, primary screen, cell lysate, human LULL1 lysate, 635/667 nm fluorescence (AID 1092); conditions: hLULL1 lysate binding, 635 nm fluorescence, higher = more signal;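 further: probe is lysate of COS7 cells overexpressing human LULL1; score merges per-feature 667 nm fluorescence with signal-to-noise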
[16] = E. coli growth modulation, two-sided OD650, primary screen, E. coli filamentation project, strain DRC41, 24 h (AID 1093); conditions: OD650, 24 h, higher = more signal, called active from +8 up or from −8 down;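 further: MC1000 strain lacking acrAB efflux and sulA so SOS filamentation is blocked; test concentration not given here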
[17] = small-molecule microarray binders of probe aLefty2, primary screen, biochemical, biotinylated probe, 635/667 nm fluorescence (AID 1094); conditions: higher = more signal;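 further: score merges spot fluorescence near 667 nm with spot signal-to-noise ratio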
[18] = system: Noggin (protein binding on small-molecule microarray); assay: Noggin binders on small-molecule microarray, primary screen, biochemical, 635/667 nm fluorescence (AID 1095); conditions: 635 nm fluorescence, higher = more signal;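 further: score merges 667 nm feature fluorescence with signal to noise over triplicate slides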
[19] = target: Neurogenic locus notch homolog protein 3 (Homo sapiens) (UniProt Q9UM47); assay: NOTCH3 binders on small-molecule microarray, primary screen, biochemical, 635/667 nm fluorescence (AID 1096); conditions: NOTCH3 binding, 635 nm fluorescence, higher = more signal
[20] = small-molecule microarray binders of probe aEGFR, primary screen, biochemical, biotinylated probe, 635/667 nm fluorescence (AID 1097); conditions: higher = more signal;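 further: probe is a biotinylated anti-EGFR antibody binding compounds printed on slides; score combines fluorescence near 667 nm and signal to noise of each spot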

Sequence of Pro-neuregulin-1, membrane-bound isoform (Homo sapiens) (Q02297 whole entry, looked up, the tested form may be a part, canonical isoform): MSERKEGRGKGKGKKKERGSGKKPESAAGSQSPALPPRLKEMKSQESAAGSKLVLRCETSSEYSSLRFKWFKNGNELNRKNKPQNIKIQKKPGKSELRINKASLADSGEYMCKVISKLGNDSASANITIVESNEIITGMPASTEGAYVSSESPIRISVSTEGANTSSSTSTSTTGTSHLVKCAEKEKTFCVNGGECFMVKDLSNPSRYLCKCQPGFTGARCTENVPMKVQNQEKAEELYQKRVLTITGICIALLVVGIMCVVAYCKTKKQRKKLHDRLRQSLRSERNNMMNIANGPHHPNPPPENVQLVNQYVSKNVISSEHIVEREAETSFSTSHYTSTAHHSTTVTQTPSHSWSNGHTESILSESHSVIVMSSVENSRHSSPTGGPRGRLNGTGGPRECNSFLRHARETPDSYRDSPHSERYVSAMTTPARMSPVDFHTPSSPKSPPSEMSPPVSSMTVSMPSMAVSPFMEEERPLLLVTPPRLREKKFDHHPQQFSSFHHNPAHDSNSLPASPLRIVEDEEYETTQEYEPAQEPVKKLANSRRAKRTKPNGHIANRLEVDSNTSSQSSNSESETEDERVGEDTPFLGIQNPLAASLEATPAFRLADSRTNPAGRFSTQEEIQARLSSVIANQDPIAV
Sequence of Neurogenic locus notch homolog protein 2 (Homo sapiens) (Q04721 whole entry, looked up, canonical isoform): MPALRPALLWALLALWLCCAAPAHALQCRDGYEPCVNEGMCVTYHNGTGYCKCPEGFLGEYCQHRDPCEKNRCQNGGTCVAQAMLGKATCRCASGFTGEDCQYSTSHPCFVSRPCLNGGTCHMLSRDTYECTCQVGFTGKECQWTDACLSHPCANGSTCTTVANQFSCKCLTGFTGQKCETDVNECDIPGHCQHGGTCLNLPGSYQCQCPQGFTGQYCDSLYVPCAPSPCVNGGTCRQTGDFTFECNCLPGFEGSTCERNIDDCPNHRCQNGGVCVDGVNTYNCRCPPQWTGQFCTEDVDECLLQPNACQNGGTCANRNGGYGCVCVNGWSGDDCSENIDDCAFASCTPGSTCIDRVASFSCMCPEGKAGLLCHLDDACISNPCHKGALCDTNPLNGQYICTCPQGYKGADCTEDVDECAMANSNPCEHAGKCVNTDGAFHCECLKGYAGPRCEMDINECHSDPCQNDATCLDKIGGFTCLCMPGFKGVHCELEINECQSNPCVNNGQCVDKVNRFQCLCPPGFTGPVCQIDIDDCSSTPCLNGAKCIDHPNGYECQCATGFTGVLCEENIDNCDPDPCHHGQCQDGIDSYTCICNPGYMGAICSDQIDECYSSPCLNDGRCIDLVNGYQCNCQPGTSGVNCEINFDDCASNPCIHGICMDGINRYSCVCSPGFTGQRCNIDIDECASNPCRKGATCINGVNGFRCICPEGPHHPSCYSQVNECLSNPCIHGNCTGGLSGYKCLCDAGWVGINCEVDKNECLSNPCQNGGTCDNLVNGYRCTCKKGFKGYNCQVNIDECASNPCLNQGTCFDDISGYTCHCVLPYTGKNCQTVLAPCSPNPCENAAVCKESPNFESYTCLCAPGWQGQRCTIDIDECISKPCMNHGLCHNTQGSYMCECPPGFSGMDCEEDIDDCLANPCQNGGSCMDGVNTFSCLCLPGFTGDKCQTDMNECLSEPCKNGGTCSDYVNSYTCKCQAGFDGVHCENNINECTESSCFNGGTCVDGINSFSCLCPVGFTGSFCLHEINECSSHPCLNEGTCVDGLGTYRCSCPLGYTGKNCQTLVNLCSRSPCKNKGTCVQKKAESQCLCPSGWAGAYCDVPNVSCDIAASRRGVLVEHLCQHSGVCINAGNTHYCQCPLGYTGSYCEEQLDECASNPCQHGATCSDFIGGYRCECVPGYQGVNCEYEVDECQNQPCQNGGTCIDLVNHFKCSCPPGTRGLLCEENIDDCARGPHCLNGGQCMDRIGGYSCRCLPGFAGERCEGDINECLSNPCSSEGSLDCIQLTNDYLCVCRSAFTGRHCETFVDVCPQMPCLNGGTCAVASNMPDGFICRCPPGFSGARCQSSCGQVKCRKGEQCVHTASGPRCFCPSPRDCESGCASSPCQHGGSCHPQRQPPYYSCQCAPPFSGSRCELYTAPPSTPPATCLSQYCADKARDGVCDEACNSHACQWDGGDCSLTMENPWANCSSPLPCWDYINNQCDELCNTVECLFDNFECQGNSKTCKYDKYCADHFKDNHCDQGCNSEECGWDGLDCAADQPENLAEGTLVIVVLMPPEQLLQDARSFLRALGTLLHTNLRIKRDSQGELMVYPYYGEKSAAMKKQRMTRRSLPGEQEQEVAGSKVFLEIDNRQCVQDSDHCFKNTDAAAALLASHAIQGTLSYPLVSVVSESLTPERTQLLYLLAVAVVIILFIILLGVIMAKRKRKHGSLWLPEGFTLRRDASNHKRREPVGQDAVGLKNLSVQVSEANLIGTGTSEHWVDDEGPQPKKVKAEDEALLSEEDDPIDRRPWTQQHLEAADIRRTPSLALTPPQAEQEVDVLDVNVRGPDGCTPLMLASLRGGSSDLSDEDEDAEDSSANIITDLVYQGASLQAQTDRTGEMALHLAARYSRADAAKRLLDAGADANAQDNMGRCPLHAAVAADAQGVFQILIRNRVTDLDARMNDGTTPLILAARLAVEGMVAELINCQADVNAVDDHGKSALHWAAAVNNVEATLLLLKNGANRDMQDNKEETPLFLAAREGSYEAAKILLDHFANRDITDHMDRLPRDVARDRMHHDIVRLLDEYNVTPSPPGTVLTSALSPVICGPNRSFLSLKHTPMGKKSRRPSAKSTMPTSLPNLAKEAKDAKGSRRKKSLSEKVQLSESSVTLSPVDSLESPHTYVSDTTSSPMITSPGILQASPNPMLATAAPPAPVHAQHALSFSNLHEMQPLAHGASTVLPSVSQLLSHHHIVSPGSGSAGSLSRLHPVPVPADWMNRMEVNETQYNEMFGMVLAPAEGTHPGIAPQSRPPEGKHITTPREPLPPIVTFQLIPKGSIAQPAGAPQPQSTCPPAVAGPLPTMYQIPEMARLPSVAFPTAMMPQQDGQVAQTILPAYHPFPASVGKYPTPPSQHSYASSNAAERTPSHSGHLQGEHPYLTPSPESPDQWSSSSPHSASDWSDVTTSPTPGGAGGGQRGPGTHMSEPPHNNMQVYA
Sequence of Torsin-1A-interacting protein 2 (Homo sapiens) (Q8NFQ8 whole entry, looked up): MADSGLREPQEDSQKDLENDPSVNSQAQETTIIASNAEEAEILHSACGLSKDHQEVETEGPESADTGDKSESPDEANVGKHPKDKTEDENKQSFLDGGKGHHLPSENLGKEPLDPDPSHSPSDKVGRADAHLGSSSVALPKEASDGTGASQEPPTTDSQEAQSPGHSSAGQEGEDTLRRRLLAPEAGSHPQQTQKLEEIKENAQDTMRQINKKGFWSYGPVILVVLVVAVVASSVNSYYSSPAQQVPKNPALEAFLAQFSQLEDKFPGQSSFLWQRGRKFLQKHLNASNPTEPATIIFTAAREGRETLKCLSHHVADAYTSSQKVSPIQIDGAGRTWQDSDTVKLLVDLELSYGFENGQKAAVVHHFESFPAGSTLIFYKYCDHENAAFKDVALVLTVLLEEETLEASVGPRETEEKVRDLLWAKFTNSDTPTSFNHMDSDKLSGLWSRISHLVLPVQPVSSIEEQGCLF

| Structure (SMILES) | composite z-score [1] | composite z-score [2] | composite z-score [3] | composite z-score [4] | composite z-score [5] | composite z-score [6] | composite z-score [7] | z-score [8] | composite z-score [9] | composite z-score [10] | composite z-score [11] | z-score [12] | z-score [13] | z-score [14] | composite z-score [15] | z-score [16] | composite z-score [17] | composite z-score [18] | composite z-score [19] | composite z-score [20] |
| --- | --- | --- | --- | --- | --- | --- | --- | --- | --- | --- | --- | --- | --- | --- | --- | --- | --- | --- | --- | --- |
| CC(C)CON=C1C[C@@H](O)[C@@H](O)[C@@H]2[C@@H]3C(=O)N([C@@H](C)c4ccccc4)C(=O)[C@@H]3CC[C@@H]12 | 0.083 | 0.114 | -0.145 | 0.107 | 0.309 | -0.104 | -0.546 | 0.431 (inactive) | 0.624 | 0.0373 | -0.413 | 0.281 (inactive) | 0.603 (inactive) | -0.188 (inactive) | 0.246 | 0.3 (inactive) | 0.224 | 0.347 | 0.114 | -0.0286 |
| CO[C@@H]1COC(=O)CC=C[C@H](C)[C@H](OC)COC(=O)[C@@H]2CCCN2C(=O)CC=C[C@H]1C | -0.811 | 1.74 | -0.196 | 0.0967 | -0.271 | -0.285 | 0.158 | -0.331 (inactive) | 0.0991 | -0.166 | 0.684 | 0.0396 (inactive) | -0.719 (inactive) | -0.249 (inactive) | -0.722 | 0.127 (inactive) | -0.225 | 1.78 | -0.128 | 0.153 |
| CC(CCN1CCCCc2nc(C)c(C)cc21)=NO[C@H](C)c1cn([C@@H]2COC[C@H]2O)nn1 | -0.565 | 2.25 | -0.126 | 0.517 | 1.11 | 0.172 | 1.18 | 0.227 (inactive) | 0.462 | -0.0772 | 1.19 | 0.565 (inactive) | 1.07 (inactive) | 0.601 (inactive) | 0.967 | 0.681 (inactive) | 0.0636 | 1.51 | 0.486 | 0.267 |
| CC(C)=NO[C@@H](C)c1cn([C@H](CO)Cc2ccccc2)nn1 | -0.0953 | 0.463 | 0.153 | 0.423 | 0.579 | 0.763 | 0.442 | -0.88 (inactive) | 0.907 | 0.132 | 0.99 | -1.93 (inactive) | -2.29 (inactive) | -0.735 (inactive) | 1.03 | -0.409 (inactive) | -0.127 | 0.946 | 0.331 | 0.255 |
| CCOC(=O)[C@H](Cc1ccccc1)NC(=O)CCC1CC(OC(=O)NCc2cccc3ccccc23)CC2(CCCC(COC(=O)NCCc3ccc(Cl)cc3)O2)O1 (stereo not given in full) | -0.487 | 0.0381 | -0.205 | 0.13 | 0.597 | 0.108 | 0.966 | 0.903 (inactive) | -0.0328 | -0.0645 | 1.15 | -0.69 (inactive) | -0.0785 (inactive) | -0.647 (inactive) | 1.3 | -0.159 (inactive) | -0.253 | 0.448 | 0.974 | -0.0922 |
| O=C(NN=C1C[C@@H](O)[C@@H](O)[C@@H]2[C@@H]3C(=O)N(Cc4ccc5c(c4)OCO5)C(=O)[C@@H]3CC[C@@H]12)OCc1ccccc1 | 0.595 | -0.183 | -0.0467 | 0.107 | 0.133 | 0.022 | -0.17 | 1.78 (inactive) | 0.312 | -0.134 | -0.0443 | 0.186 (inactive) | -0.475 (inactive) | -0.4 (inactive) | 0.418 | 0.885 (inactive) | 0.0026 | -0.0248 | -0.142 | -0.0433 |
| COc1ccc(OC[C@@H]2CC3[C@@H](c4ccc(Br)cc4)[C@H](C)CC[C@H]3C(=O)O2)cc1 (stereo not given in full) | -0.416 | 0.138 | -0.142 | 0.0248 | 0.407 | 0.093 | -0.216 | -0.321 (inactive) | 0.204 | -0.0645 | 0.112 | -0.251 (inactive) | -2.64 (inactive) | 0.0176 (inactive) | 0.82 | -0.145 (inactive) | -0.158 | 0.991 | 0.509 | -0.159 |
| CCC1=NOC(CCC2CC(OC(=O)NCc3cccc4c3OCO4)CC3(CCCC(COC(=O)NCCc4ccc(Cl)cc4)O3)O2)C1 (stereo not given) | -0.281 | 0.0253 | 0.0388 | 0.88 | 0.0241 | 1.44 | 1.12 | 1.24 (inactive) | -0.0353 | -0.0994 | 0.616 | -0.57 (inactive) | 0.232 (inactive) | 0.407 (inactive) | 1.59 | 0.812 (inactive) | -0.186 | 0.379 | -0.165 | -0.125 |
| CC(C)CON=C1C[C@@H](O)[C@@H](O)[C@@H]2[C@@H]3C(=O)N(c4ccc(F)cc4F)C(=O)[C@@H]3CC[C@@H]12 | -0.527 | 0.118 | -0.0502 | 0.345 | 0.429 | 0.984 | 0.557 | 0.581 (inactive) | 0.283 | -0.0994 | 0.601 | 0.0347 (inactive) | -0.786 (inactive) | -0.733 (inactive) | 0.956 | 1.24 (inactive) | -0.212 | 0.344 | 0.898 | -0.026 |
| COC(=O)[C@@H]1CC[C@H](C)[C@@H](c2ccc(C)cc2)N1C(=O)c1ccc(C=NOC[C@H]2O[C@H](c3ccccc3)C=C[C@@H]2Oc2ccc(OC)cc2)cc1 | -0.462 | -0.24 | -0.154 | 0.217 | -0.0637 | 0.0379 | -0.631 | 0.434 (inactive) | 0.044 | -0.191 | 0.391 | 0.456 (inactive) | 0.267 (inactive) | 0.0902 (inactive) | -0.703 | -0.234 (inactive) | -0.0977 | -0.0296 | 0.107 | -0.0682 |
